Source: PubChem BioAssay
This is a sample that favours compounds with a hit; in the whole collection about 3.5% have one here.
MITF inh: MITF inhibitors, primary screen, biochemical, AlphaScreen, human | Microphthalmia-associated transcription factor (Homo sapiens), O75030 | AlphaScreen MITF homodimerization, bead proximity signal | inhibition, % at 2.6 µM | actives 0.91% (n = 650,000) | AID 1259374, 2018; in the data active = inhibition above about 50%;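 note: 0% = vehicle wells with protein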
Target sequence (O75030 whole entry, looked up): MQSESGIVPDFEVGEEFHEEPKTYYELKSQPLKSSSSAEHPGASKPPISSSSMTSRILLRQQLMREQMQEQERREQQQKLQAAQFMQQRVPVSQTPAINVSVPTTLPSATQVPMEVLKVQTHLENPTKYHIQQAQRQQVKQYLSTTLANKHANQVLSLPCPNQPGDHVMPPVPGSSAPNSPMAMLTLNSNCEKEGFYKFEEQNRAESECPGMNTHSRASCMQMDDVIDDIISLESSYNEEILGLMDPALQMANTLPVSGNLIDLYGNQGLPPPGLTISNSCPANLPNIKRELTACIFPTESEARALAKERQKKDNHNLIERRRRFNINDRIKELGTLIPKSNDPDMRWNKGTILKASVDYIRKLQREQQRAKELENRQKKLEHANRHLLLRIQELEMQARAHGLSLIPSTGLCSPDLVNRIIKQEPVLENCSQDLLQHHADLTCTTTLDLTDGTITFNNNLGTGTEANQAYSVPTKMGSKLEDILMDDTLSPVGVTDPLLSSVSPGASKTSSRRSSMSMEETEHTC
FBW7 act: FBW7 E3 ligase activators, primary screen, biochemical, AlphaScreen, human; AID 1259310, 2017; AlphaScreen FBW7–phospho-cyclin E peptide binding, activator screen; normalized activity (activation), % at 26.1 µM; actives 0.13% (n = 650,000); F-box/WD repeat-containing protein 7 (Homo sapiens), Q969H0; in the data active = normalized activity above about 1.9%;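 note: purified mutant Fbw7 with reduced substrate affinity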
TEAD-YAP block: TEAD-YAP interaction inhibition, primary screen, TEAD-YAP interaction inhibitor project, luminescence, HEK-TIYL cells. TEAD-Gal4/YAP UAS-luciferase luminescence. inhibition, % at 9.12 µM. actives 1.4% (n = 640,000). AID 1259422, 2018; in the data active = inhibition above about 32%;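 note: 0% = median of test compound wells and 100% = reference inhibitor wells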
GPR151 activ: activators of human GPR151, primary screen, cell-based, PathHunter beta-arrestin, luminescence; PathHunter beta-arrestin GPR151 cells; activation, % at 11.2 µM; actives 1% (n = 650,000); AID 1508602, 2020; in the data active = activation above about 4.9%;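 note: 0% = median of compound wells and 100% = cells with positive control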
MITF inh conf: MITF inhibitors, retest of hits, confirmation, biochemical, AlphaScreen, triplicate; AlphaScreen MITF homodimerization, biotin/His-MITF beads; shares compounds with MITF inh; actives 16% (n = 4,700); inhibition, % at 2.6 µM;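 active = inhibition above a cutoff derived from the DMSO control wells, cut at about 28% in these data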;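 note: 0% = MITF dimer wells with DMSO only; inhibitors lower the bead chemiluminescence by keeping MITF from dimerizing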
AlphaScreen intf2: AlphaScreen optical interference compounds, counter-screen for MITF inhibitor project, biochemical, triplicate; shares compounds with MITF inh; LysRS AlphaScreen counterscreen, signal interference; inhibition, % at 2.6 µM; actives 7.6% (n = 4,700); AID 1259376, 2018;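 active = inhibition above a cutoff derived from the DMSO control wells, cut at about 30% in these data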
Active calls of the source: *; / = not tested or not shown; ! = a repeat was not active.

SMILES	MITF inh	FBW7 act	TEAD-YAP block	GPR151 activ	MITF inh conf	AlphaScreen intf2
Cc1ncn(-c2ccc(Nc3ncc4cccc(-c5cccc6c5ccn6C)c4n3)cc2)n1	-15	0	5	0	/	/
CC(C)NC(=O)C1CCN(Cc2ccccc2Cl)CC1	54*	0	4	0	-10	-6
Cc1cc(NC(=O)CN2CCC(Cn3c(C)nc4ccccc43)CC2)no1	79*	0	39*	-1	11	14
O=c1c2c3c(sc2n2nnnc2n1-c1ccccc1)CCC3	2	-1	-3	1	/	/
COCCNc1ccc2ncc(-c3cccc(C(F)(F)F)c3)n2n1	65*	0	5	0	6	15
COc1ccc(-c2nc(NCCCN3CCCC3=O)c3[nH]cnc3n2)cc1	11	0	1	-1	/	/
O=C1N=c2ccc([N+](=O)[O-])cc2=C1c1sc(NS(=O)(=O)c2ccccc2)nc1O	64*!	0	8	0	11	23
CN(c1ccc(C(F)(F)F)cn1)C1CCCCC1	60*	0	-5	1	0	10
CCCCCC(=O)NNC(=O)c1ccc(-c2ccccc2)cc1	76*	1	-5	-1	24	-5
COc1cc(/C=C2/C(=N)N3N=C(COc4ccccc4)SC3=NC2=O)cc(OC)c1OC	1	0	5	1	/	/
COCCSc1nnc(-c2ccncc2)n1C	59*	0	6	1	5	15
CCCCS(=O)(=O)N1CCN(CC(=O)c2cccs2)CC1	61*	0	2	0	5	20
Cc1cc(OCCN2CCN(C)CC2)ccc1[N+](=O)[O-]	56*	0	-32	-2	6	11
CCCN1CCN(Cc2csc(Nc3ccc(C)cc3)n2)CC1	61*	0	8	0	9	20
CCCCCCCC(=O)NNC(=O)c1ccc(Cl)cc1	9	0	-4	0	/	/
Cc1c(Cl)cccc1NC(=O)CC(NCc1ccccn1)C(=O)O (stereo unspecified)	90*	0	5	0	62*	100*
Cc1noc(C)c1CN1CCN(C(=O)c2cc(=O)c3ccccc3o2)CC1	10	0	-4	1	/	/
CCn1c2ccccc2c2cc(CN3CCN(Cc4ccc(C(F)(F)F)cc4)CC3)ccc21	54*	0	-7	4	17	20
Cc1ccc(OCCOCCN2CCOCC2)c(Br)c1	75*	0	-16	0	7	3
CN(C)CC(C)(C)CNCC(O)COCc1ccccc1F (stereo unspecified)	78*	0	-4	0	0	-5
COc1ccc(CN2CCN(Cc3cc(OC)c4c(c3)OCO4)CC2)cc1OC	34	0	9	0	/	/
Cc1ccc(Nc2nc(CSc3nnnn3C)cs2)cc1	1	0	-42	0	/	/
CC(C)(C)OC(=O)C(N)CCCCNC(=O)OCc1ccccc1 (stereo unspecified)	8	0	12	0	/	/
COc1cc(/C=N\NC(=O)CN2CCN(C)CC2)cc2c1OCO2	51*	0	-6	0	26	0
O=C(CSc1cccc[n+]1[O-])Nc1ccccc1	-9	0	-10	1	/	/
SMILES	MITF inh	FBW7 act	TEAD-YAP block	GPR151 activ	MITF inh conf	AlphaScreen intf2
COc1ccc(CN2CCN(Cc3ccc(OC)cc3OC)CC2)cc1	65*	0	1	0	5	13
c1ccc(CSc2nnc(SCc3ccccn3)s2)nc1	2	0	-62	0	/	/
NCCNC(CC(=O)Nc1cccc(Cl)c1Cl)C(=O)O (stereo unspecified)	85*	0	4	0	19	33*
COc1cc(/C=N\NC(=O)CN2CCN(C)CC2)cc(OC)c1	56*	0	7	1	0	-3
CN(/N=C1\C(=O)Nc2ccc(Br)cc21)c1cnc2ccccc2n1	-1	0	-22	1	/	/
CCOc1ccccc1N1CCN(C(=O)C2CCNCC2)CC1	58*	0	6	0	11	13
CCCN(c1ccc(OCC)cc1)c1ncnc2nc[nH]c12	9	1	18	-1	/	/
Nc1cccc2c1C(=O)N(C(=O)Cc1cccs1)C2=O	5	0	-9	-1	/	/
Cc1cc(NC(=O)C(C)NCc2cccs2)no1 (stereo unspecified)	54*	0	-37	1	6	6
COc1ccc(CN2CCN(Cc3ccc(Cl)cc3)CC2)c(OC)c1	61*	0	-19	0	1	9
CCOC(=O)c1ccc(N=Cc2c(O)n(-c3cccc(OC)c3)c(=O)[nH]c2=O)cc1	-2	0	-4	1	/	/
COc1ccc2c(C)nc(N3CCC(NCCCOC(C)C)CC3)nc2c1	15	0	-2	-1	/	/
COc1cccc2sc(=NC(=O)c3ccc([N+](=O)[O-])o3)n(C)c12	0	0	-2	5	/	/
CC(C)c1ccc(OCC(=O)NCCS(=O)(=O)N2CCc3ccccc32)cc1	81*	0	3	1	-7	-2
O=C(NC1CCCCC1)c1ccc(CSc2ccc(Cl)cc2)cc1	-7	0	-4	0	/	/
CCCCNC(=O)c1cc(COc2cccc3cnccc23)on1	1	0	14	2	/	/
CCNc1nc(Nc2ccc(NC(C)=O)cc2)c2ncn(-c3ccccc3)c2n1	20	0	-8	1	/	/
O=C(COc1ccc(Br)cc1)Nc1cc(Cl)ccc1O	8	0	-20	5	/	/
Cc1c(C(=O)N2CCC(C(N)=O)(N3CCCCC3)CC2)sc2ncn(CC(=O)N3CCCCC3C)c(=O)c12 (stereo unspecified)	6	0	-6	1	/	/
COc1ccc(C(=O)Nc2cc(-c3nc4cc(C)ccc4o3)ccc2Cl)cc1Br	59*	0	-31	-1	6	14
CC(C)CC(c1nnnn1C1CCCCC1)N1CCN(C(=O)c2ccco2)CC1 (stereo unspecified)	-3	0	1	-1	/	/
O=C(Nc1ccc(-c2ccc([N+](=O)[O-])cc2)cc1)C1CC1	-5	0	-47	2	/	/
O=C(/C=C/c1ccco1)/C=C/c1ccco1	68*	0	9	1	77*	97*
COc1ccc(NC(=O)Cn2nnc(-c3ccccc3N)n2)cc1OC	58*	0	10	0	7	13
CCC[C@@H]1NC(=O)[C@@H]2C[C@H](NC(=O)N[C@@H](C)c3ccccc3)CN2C1=O	-11	0	-5	-1	/	/
COc1ccccc1C(=O)Nc1ccccc1-c1nnn(CC(N)=O)n1	93*	0	-2	2	13	12
Oc1ccc(CNc2ccccc2Br)c2cccnc12	71*	0	6	0	42*	87*
